From the supplement of paper PMC10849652
Of roughly 8,800 targets only a part is listed; those with a hit were picked by preference. About 0.5% of all pairs of compound and target were hits.

Experiments:
Assay in all cases: log2 fold change, soluble protein after heating vs DMSO (PISA); higher = thermal stabilisation; K562 lysate, 10 uM; active = over 0.2 and 3.5 SD of the protein, either way, in both replicates (recomputed)
vemurafenib = compound: CCCS(=O)(=O)Nc1ccc(F)c(C(=O)c2c[nH]c3ncc(-c4ccc(Cl)cc4)cc23)c1F [vemurafenib]
Summary of the method: (§1)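 Pellets of K562 cells were dounce-homogenised in PBS pH 7.4 with 1 mM MgCl2, and the crude extract was held at 1 mg/mL protein for a 30 min treatment with 10 μM compound. Aliquots were heated for 3 min over 48°C-58°C and pooled before NP-40 was added to 0.5% at 4°C. The supernatant from 21,000xg for 90 min was quantified by TMTpro 16plex LC-MS/MS with channel sums equalised. Values are reported from duplicates as log-two fold change in thermal stability relative to solvent controls.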

[1] = compound: CCCS(=O)(=O)Nc1ccc(F)c(C(=O)c2c[nH]c3ncc(Cl)cc23)c1F
Summary of the method: as §1

barasertib = compound: CCN(CCCOc1ccc2c(Nc3cc(CC(=O)Nc4cccc(F)c4)[nH]n3)ncnc2c1)CCOP(=O)(O)O [barasertib]
Summary of the method: as §1

[2] = compound: CC[C@@H]1C(=O)N(C)c2cnc(Nc3ccc(C(=O)NC4CCN(C)CC4)cc3OC)nc2N1C1CCCC1
Summary of the method: as §1

volasertib = compound: CC[C@@H]1C(=O)N(C)c2cnc(Nc3ccc(C(=O)N[C@H]4CC[C@H](N5CCN(CC6CC6)CC5)CC4)cc3OC)nc2N1C(C)C [volasertib]
Summary of the method: as §1

[3] = compound: CCn1c(C(=O)N(C2CC2)C2CC2)cc2c3c(ncn3C)c(Nc3cc(C)n(C)n3)nc21
Summary of the method: as §1

[4] = compound: CCn1cc(-c2ccnc3[nH]c(-c4cccc(CN(C)C)c4)cc23)c(-c2ccc(NC(=O)N(C)C)cc2)n1
Summary of the method: as §1

[5] = compound: CN1CCC(CNc2ccc3ncc(-c4cccc(OC(F)(F)F)c4)n3n2)CC1
Summary of the method: as §1

saracatinib = compound: CN1CCN(CCOc2cc(OC3CCOCC3)c3c(Nc4c(Cl)ccc5c4OCO5)ncnc3c2)CC1 [saracatinib]
Summary of the method: as §1

sotrastaurin = compound: CN1CCN(c2nc(C3=C(c4c[nH]c5ccccc45)C(=O)NC3=O)c3ccccc3n2)CC1 [sotrastaurin]
Summary of the method: as §1

Measured: log2 fold change

KHK isoform 2 (UniProt P50053)
active: [4] 0.404
inactive: vemurafenib -0.021 | [1] 0 | barasertib 0.052 | [2] -0.053 | volasertib 0.017 | [3] 0.076 | [5] -0.072 | saracatinib 0.067 | sotrastaurin 0.013

HSD17B12 (UniProt Q53GQ0)
Chain of UniProt Q53GQ0 (Q53GQ0 whole entry, looked up): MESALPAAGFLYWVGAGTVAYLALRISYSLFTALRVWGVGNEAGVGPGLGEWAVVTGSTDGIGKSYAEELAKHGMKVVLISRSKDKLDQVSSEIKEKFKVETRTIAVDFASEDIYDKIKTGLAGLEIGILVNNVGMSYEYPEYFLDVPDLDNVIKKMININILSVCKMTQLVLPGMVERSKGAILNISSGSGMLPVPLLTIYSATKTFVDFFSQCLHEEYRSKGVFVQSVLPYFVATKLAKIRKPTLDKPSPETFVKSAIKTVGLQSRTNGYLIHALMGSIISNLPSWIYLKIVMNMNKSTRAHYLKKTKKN
inactive: vemurafenib 0.073 | [1] 0.005 | barasertib 0.047 | [2] 0.003 | volasertib -0.096 | [3] -0.024 | [5] -0.107 | saracatinib 0.105 | sotrastaurin 0.071
active: [4] -0.304

GSK3A (UniProt P49840)
active: sotrastaurin 0.535
inactive: vemurafenib -0.013 | [1] 0.006 | barasertib -0.04 | [2] -0.015 | volasertib -0.01 | [3] 0.026 | [4] -0.133 | [5] 0.154 | saracatinib 0.01

GTPBP2 (UniProt Q9BX10)
Chain of UniProt Q9BX10 (Q9BX10 whole entry, looked up): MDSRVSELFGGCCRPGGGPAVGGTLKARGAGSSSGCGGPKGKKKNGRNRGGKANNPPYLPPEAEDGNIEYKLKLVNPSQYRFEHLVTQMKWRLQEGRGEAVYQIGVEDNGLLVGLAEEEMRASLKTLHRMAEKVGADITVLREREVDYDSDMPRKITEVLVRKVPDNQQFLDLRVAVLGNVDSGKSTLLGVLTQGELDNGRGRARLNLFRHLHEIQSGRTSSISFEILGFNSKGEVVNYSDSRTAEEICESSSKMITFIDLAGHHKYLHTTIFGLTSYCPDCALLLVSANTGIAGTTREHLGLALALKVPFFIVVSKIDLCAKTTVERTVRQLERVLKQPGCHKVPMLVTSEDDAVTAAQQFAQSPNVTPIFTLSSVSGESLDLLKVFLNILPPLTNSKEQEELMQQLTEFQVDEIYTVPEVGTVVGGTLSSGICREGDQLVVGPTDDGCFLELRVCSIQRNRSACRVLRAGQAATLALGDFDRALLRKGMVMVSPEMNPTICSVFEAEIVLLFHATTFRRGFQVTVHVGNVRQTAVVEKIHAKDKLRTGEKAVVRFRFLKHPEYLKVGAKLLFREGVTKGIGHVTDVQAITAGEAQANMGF
inactive: vemurafenib 0.005 | [1] 0.005 | barasertib 0.034 | [2] -0.03 | volasertib -0.104 | [3] 0.043 | [4] 0.124 | [5] -0.074 | saracatinib 0.047 | sotrastaurin 0.043

GOLPH3 (UniProt Q9H4A6)
inactive: vemurafenib -0.007 | [1] 0.015 | barasertib 0.036 | [2] -0.016 | volasertib -0.041 | [3] 0.018 | [4] -0.029 | [5] -0.103 | saracatinib 0.021 | sotrastaurin -0.053

ILKAP (UniProt Q9H0C8)
inactive: vemurafenib -0.037 | [1] -0.01 | barasertib -0.04 | [2] -0.048 | volasertib -0.017 | [3] 0.002 | [4] 0.016 | [5] 0 | saracatinib -0.013 | sotrastaurin 0.021

HARS (UniProt P12081)
Chain of UniProt P12081 (P12081 whole entry, looked up): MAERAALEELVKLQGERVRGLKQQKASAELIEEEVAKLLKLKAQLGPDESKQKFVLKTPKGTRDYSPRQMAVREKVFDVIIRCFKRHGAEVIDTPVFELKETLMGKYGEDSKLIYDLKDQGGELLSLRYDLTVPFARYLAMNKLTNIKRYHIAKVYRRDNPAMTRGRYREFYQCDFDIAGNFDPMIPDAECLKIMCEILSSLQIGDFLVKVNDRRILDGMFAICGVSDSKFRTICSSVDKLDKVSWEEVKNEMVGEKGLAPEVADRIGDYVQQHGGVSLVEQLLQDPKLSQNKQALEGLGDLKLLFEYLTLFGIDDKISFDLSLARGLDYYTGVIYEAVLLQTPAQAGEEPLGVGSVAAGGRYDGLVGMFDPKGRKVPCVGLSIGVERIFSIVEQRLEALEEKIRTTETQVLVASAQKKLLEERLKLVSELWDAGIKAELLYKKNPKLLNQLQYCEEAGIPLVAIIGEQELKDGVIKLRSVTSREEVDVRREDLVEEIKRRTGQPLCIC
inactive: vemurafenib -0.024 | [1] -0.02 | barasertib -0.031 | [2] -0.049 | volasertib -0.006 | [3] 0.012 | [4] 0.023 | [5] -0.01 | saracatinib -0.021 | sotrastaurin 0.009

KDM5B isoform 2 (UniProt Q9UGL1)
inactive: vemurafenib 0.043 | [1] 0.073 | barasertib 0.039 | [2] 0.138 | volasertib 0.071 | [3] -0.059 | [4] -0.107 | [5] -0.034 | saracatinib -0.113 | sotrastaurin -0.136

ISOC2 (UniProt Q96AB3)
Chain of UniProt Q96AB3 (Q96AB3 whole entry, looked up): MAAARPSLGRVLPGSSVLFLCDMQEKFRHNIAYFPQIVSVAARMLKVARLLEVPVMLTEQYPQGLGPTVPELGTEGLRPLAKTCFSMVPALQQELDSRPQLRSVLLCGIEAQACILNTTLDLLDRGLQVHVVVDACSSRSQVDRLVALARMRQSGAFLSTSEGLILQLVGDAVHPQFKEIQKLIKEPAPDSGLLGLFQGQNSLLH
inactive: vemurafenib 0.048 | [1] 0.033 | barasertib -0.12 | [2] 0.096 | volasertib 0.013 | [3] -0.043 | [4] 0.02 | [5] -0.08 | saracatinib -0.047 | sotrastaurin 0.002

INTS8 (UniProt Q75QN2)
inactive: vemurafenib 0.016 | [1] 0.02 | barasertib -0.131 | [2] -0.024 | volasertib -0.061 | [3] 0.041 | [4] -0.075 | [5] 0.037 | saracatinib 0.09 | sotrastaurin 0.084

HMGN5 (UniProt P82970)
active: [4] 0.3
inactive: vemurafenib -0.007 | [1] -0.011 | barasertib -0.044 | [2] 0.016 | volasertib 0.013 | [3] -0.044 | [5] -0.164 | saracatinib -0.027 | sotrastaurin -0.029

ITPKA (UniProt P23677)
inactive: vemurafenib -0.007 | [1] 0.019 | barasertib 0.041 | [2] -0.105 | volasertib -0.065 | [3] -0.03 | [4] 0 | [5] 0.054 | saracatinib 0.013 | sotrastaurin -0.045

IFNGR1 (UniProt P15260)
active: [4] -0.641
inactive: vemurafenib 0.182 | [1] -0.07 | barasertib -0.051 | [2] 0.234 | volasertib 0.08 | [3] -0.153 | [5] 0.331 | saracatinib 0.032 | sotrastaurin -0.018

INTS14 (UniProt Q96SY0)
inactive: vemurafenib -0.046 | [1] 0.034 | barasertib -0.021 | [2] 0.019 | volasertib -0.013 | [3] -0.017 | [4] -0.071 | [5] 0.008 | saracatinib -0.019 | sotrastaurin 0.001

HEATR6 (UniProt Q6AI08)
Chain of UniProt Q6AI08 (Q6AI08 whole entry, looked up): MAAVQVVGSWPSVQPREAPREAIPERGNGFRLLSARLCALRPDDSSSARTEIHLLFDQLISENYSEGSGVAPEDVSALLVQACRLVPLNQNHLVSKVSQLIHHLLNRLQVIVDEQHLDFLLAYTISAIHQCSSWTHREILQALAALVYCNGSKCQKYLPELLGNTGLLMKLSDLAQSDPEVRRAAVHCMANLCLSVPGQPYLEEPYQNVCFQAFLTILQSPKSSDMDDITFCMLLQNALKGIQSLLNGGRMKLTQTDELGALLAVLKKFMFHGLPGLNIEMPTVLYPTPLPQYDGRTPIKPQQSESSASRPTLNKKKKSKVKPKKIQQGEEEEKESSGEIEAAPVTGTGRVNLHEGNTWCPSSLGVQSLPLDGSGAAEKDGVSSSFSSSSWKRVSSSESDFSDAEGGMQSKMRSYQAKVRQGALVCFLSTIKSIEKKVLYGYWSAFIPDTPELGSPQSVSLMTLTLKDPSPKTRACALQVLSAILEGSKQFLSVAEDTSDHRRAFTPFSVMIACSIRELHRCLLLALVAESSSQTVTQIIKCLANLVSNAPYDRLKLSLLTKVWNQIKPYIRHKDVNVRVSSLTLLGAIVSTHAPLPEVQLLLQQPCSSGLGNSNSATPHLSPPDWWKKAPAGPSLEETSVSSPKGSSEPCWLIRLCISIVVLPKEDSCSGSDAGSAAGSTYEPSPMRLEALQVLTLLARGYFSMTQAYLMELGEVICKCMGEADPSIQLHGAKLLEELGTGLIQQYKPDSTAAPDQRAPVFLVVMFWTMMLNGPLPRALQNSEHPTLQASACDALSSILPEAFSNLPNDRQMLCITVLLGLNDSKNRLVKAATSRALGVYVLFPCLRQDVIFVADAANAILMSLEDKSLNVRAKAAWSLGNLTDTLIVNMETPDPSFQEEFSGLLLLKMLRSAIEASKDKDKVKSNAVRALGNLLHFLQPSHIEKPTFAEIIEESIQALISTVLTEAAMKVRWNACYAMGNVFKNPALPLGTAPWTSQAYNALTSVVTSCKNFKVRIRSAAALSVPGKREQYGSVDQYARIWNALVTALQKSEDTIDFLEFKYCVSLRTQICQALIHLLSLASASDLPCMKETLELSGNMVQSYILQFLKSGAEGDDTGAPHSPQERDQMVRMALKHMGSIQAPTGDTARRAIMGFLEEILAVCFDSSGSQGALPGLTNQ
inactive: vemurafenib 0.052 | [1] 0.031 | barasertib 0.109 | [2] -0.076 | volasertib -0.019 | [3] 0.073 | [4] -0.001 | [5] -0.008 | saracatinib -0.007 | sotrastaurin 0.064

IRAK1 (UniProt P51617)
inactive: vemurafenib 0.086 | [1] -0.033 | barasertib -0.01 | [2] -0.089 | volasertib -0.134 | [3] 0.041 | [4] -0.135 | [5] 0.043 | saracatinib -0.016 | sotrastaurin -0.029

GSE1 (UniProt Q14687)
inactive: vemurafenib -0.018 | [1] 0.035 | barasertib 0.011 | [2] -0.015 | volasertib -0.026 | [3] 0.007 | [4] -0.074 | [5] -0.009 | saracatinib 0.031 | sotrastaurin 0.049

GMPS (UniProt P49915)
inactive: vemurafenib -0.006 | [1] -0.011 | barasertib -0.008 | [2] -0.05 | volasertib -0.046 | [3] -0.011 | [4] 0.128 | [5] -0.047 | saracatinib 0.014 | sotrastaurin -0.005

GRB10 (UniProt Q13322)
inactive: vemurafenib 0.001 | [1] 0.051 | barasertib 0.054 | [2] -0.054 | volasertib -0.103 | [3] 0.012 | [4] -0.023 | [5] 0.016 | saracatinib -0.082 | sotrastaurin 0.028

KCTD20 (UniProt Q7Z5Y7)
inactive: vemurafenib 0.17 | [1] 0.02 | barasertib 0.052 | [2] 0.046 | volasertib 0.007 | [3] -0.055 | [4] 0.018 | [5] -0.037 | saracatinib 0.048 | sotrastaurin 0.025

HK2 (UniProt P52789)
inactive: vemurafenib 0.046 | [1] 0.006 | barasertib 0.009 | [2] -0.044 | volasertib -0.049 | [3] 0.023 | [4] -0.015 | [5] -0.075 | saracatinib -0.009 | sotrastaurin 0.001

KDM5C (UniProt P41229)
inactive: vemurafenib 0.001 | [1] 0.036 | barasertib 0.096 | [2] -0.031 | volasertib 0.004 | [3] -0.001 | [4] -0.028 | [5] -0.059 | saracatinib 0.008 | sotrastaurin 0.019

GLB1 (UniProt P16278)
inactive: vemurafenib -0.034 | [1] 0.012 | barasertib -0.029 | [2] 0.02 | volasertib -0.045 | [3] -0.017 | [4] -0.066 | [5] 0.019 | saracatinib -0.032 | sotrastaurin 0.043

HMGN4 (UniProt O00479)
inactive: vemurafenib -0.015 | [1] 0.016 | barasertib -0.003 | [2] 0.453 | volasertib 0.003 | [3] 0.022 | [5] -0.595 | saracatinib -0.173 | sotrastaurin -0.099
active: [4] 1.29

INTS1 (UniProt Q8N201)
Chain of UniProt Q8N201 (Q8N201 whole entry, looked up): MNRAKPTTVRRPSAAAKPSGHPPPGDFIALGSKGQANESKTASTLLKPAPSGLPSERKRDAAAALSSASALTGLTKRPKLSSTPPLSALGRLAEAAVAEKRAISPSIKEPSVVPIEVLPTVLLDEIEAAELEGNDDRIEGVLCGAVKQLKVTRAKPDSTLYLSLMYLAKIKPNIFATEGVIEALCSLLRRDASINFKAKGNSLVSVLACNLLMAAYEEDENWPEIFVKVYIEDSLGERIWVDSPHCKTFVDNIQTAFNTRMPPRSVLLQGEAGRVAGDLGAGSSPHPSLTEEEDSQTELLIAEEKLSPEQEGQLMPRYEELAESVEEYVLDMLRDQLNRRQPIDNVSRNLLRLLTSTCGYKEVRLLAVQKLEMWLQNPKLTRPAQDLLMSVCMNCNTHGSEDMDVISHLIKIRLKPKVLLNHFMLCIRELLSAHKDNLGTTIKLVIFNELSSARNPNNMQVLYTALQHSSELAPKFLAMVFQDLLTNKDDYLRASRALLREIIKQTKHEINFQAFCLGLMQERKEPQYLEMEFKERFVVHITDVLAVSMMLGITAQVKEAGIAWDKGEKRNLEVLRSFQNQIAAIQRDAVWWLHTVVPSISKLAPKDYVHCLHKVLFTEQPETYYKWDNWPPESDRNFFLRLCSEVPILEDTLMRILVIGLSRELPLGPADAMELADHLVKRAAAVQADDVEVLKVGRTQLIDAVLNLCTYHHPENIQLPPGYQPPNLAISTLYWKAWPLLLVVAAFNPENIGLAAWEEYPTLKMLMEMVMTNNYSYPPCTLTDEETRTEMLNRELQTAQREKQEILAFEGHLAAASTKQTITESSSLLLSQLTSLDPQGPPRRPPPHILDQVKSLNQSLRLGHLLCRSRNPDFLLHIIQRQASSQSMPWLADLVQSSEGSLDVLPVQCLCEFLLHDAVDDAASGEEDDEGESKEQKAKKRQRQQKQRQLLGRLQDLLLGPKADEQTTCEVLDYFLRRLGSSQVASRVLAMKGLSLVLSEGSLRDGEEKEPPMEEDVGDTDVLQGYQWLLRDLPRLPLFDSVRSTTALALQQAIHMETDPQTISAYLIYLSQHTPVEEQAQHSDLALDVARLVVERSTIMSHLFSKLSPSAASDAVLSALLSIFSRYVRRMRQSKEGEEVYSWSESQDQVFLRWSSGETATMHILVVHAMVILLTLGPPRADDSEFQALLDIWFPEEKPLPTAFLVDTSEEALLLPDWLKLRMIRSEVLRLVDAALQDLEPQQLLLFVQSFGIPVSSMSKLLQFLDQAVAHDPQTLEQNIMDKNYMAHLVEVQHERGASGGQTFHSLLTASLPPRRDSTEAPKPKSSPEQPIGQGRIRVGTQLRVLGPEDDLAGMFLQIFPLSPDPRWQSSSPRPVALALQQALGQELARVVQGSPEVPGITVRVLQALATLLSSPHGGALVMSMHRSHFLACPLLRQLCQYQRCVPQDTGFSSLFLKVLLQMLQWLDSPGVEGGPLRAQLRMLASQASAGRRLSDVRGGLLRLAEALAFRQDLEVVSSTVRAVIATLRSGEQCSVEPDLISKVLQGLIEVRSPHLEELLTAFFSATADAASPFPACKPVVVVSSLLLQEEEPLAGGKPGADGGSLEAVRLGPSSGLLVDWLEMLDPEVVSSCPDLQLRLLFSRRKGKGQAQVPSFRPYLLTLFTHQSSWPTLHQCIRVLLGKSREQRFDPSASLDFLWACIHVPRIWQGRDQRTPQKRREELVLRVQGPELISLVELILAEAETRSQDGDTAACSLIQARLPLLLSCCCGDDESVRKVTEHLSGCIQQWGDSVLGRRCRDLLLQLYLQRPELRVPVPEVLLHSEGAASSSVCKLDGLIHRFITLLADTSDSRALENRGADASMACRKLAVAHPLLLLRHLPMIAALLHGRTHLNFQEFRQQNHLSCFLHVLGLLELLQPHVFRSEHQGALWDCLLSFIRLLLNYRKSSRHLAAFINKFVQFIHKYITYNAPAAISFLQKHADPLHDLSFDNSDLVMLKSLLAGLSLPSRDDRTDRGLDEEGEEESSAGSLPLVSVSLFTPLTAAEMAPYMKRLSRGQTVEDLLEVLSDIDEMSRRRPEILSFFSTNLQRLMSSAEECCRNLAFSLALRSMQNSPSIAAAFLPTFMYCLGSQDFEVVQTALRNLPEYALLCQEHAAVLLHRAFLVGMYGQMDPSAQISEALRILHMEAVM
inactive: vemurafenib 0.042 | [1] -0.096 | barasertib -0.01 | [2] 0.044 | volasertib -0.033 | [3] 0.007 | [4] 0.06 | [5] -0.041 | saracatinib 0 | sotrastaurin -0.002

INTS10 (UniProt Q9NVR2)
inactive: vemurafenib -0.008 | [1] -0.183 | barasertib 0.061 | [2] -0.129 | volasertib -0.088 | [3] -0.021 | [4] 0.14 | [5] -0.054 | saracatinib 0.052 | sotrastaurin 0.023

IMMT (UniProt C9J406)
inactive: vemurafenib -0.018 | [1] -0.036 | barasertib -0.105 | [2] 0.098 | volasertib -0.015 | [3] 0.018 | [4] -0.464 | [5] -0.037 | saracatinib 0.074 | sotrastaurin 0.02
